Only a selection was taken, and hits are over-represented in it overall.
APEX1 inh: qHTS Assay for Inhibitors of the Human Apurinic/apyrimidinic Endonuclease 1 (APE1); recombinant APE1, TAMRA/BHQ-2 abasic DNA cleavage fluorescence; DNA repair nuclease/redox regulator APEX1 (Homo sapiens), P27695; actives 0.35% (n = 350,000); Potency, µM (highest dose often 65.8 µM), for the others: top-dose activity change, negative = inhibition, hits mostly inhibitors;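 further: plate controls were vehicle for no effect and reference inhibitor for full effect; nearly all actives have a fitted effect of over 55% in size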
Target sequence (P27695 whole entry, looked up): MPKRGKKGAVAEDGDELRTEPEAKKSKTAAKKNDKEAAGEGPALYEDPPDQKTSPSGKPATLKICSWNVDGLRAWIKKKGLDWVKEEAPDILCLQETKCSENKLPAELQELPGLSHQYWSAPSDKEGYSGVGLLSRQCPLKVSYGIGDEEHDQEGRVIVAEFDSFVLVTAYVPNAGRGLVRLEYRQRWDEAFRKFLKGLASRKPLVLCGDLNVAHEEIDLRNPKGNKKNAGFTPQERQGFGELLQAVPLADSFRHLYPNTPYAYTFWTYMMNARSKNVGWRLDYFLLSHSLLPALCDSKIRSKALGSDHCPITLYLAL
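0.75 nM APE1 + cpd, 15 min RT; start w/ 50 nM TAMRA/BHQ-2 THF-abasic dsDNA; kinetic fluor 525/598 nm ×3 reads @60 s; Δ(read3−read1); normalized to DMSO and NSC13755 control wells.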
L3MBTL1 inh: qHTS Assay for the Inhibitors of L3MBTL1. Lethal(3)malignant brain tumor-like protein 1 (Homo sapiens), Q9Y468. AlphaScreen L3MBTL1–H3K9me1 peptide binding. Potency, µM (highest dose often 57.1 µM), without a hit: at the top dose activity, negative = inhibition, most hits filed as inhibitors. actives 0.66% (n = 230,000); further: nearly all actives have a fitted effect of over 60% in size
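AlphaScreen proximity signal between nickel-chelate acceptor and streptavidin donor beads (final 10 ug/mL) reports binding of 50 nM L3MBTL1 to 75 nM biotin-H3 K9me1 peptide; complex incubated with compounds 30 min at room temperature; cefsulodin titration as control.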
RECQ1 inh: qHTS Assay for Inhibitors of RecQ-Like Dna Helicase 1 (RECQ1); RECQ1 DNA unwinding, red fluorescence kinetic read; actives 0.54% (n = 240,000); AID 2549, 2010; ATP-dependent DNA helicase Q1 (Homo sapiens), P46063; Potency, µM (titrated, usually from 57.3 µM), without a hit: at the top dose activity, negative = inhibition, actives largely listed as inhibitors;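 further: plate controls were vehicle for no effect and no enzyme for full effect; nearly all actives have a fitted effect of over 30% in size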
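50 nM RECQ1T1 preincubated 15 min with compound in Tris pH 8.0 buffer with MgCl2, DTT, Tween-20 and 2.5 ug/ml poly(dI-dC); started with 200 nM TAMRA/BHQ-2 forked duplex and 2 mM ATP. Unwinding read as fluorescence (525/598 nm), two reads 2 h apart.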
TDP1 inh: qHTS Assay for Inhibitors of Tyrosyl-DNA Phosphodiesterase (TDP1); Tyrosyl-DNA phosphodiesterase 1 (Homo sapiens), Q9NUW8; recombinant TDP1, AlphaScreen DNA substrate cleavage; Potency, µM (series often up to 130 µM), for inactives: top-dose activity change, negative = inhibition, usual class: inhibitors; actives 0.28% (n = 350,000); further: nearly all actives have a fitted effect of over 40% in size
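Signal: AlphaScreen proximity between streptavidin donor and anti-FITC acceptor beads on intact substrate. Reaction: Tdp1 1 nM, substrate 15 nM final, 5 min RT after 15 min compound preincubation.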
BLM helicase inh: qHTS Assay for Inhibitors of Bloom's syndrome helicase (BLM) | RecQ-like DNA helicase BLM (Homo sapiens), P54132 | recombinant BLM DNA unwinding, fluorescence dequenching | Potency, µM (titrated, usually from 56.1 µM), inactives show at the highest dose activity change, negative = inhibition, hits mostly inhibitors | actives 0.2% (n = 350,000) | AID 2528, 2010;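 further: plate controls were vehicle for no effect and no enzyme for full effect; nearly all actives have a fitted effect of over 35% in size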
JMJD2E inh: qHTS Assay for Inhibitors of Human Jumonji Domain Containing 2E (JMJD2E) | JMJD2E catalytic domain, FDH-coupled NADH fluorescence (FDH is formaldehyde dehydrogenase) | Potency, µM (titrated, usually from 57.1 µM), for inactives: at the top dose activity change, negative = inhibition, most hits filed as inhibitors | actives 1.6% (n = 230,000) | AID 2147, 2009; active means well fitted inhibition curve with a large enough effect, not every such curve was filed as active; inconclusive means small, poorly fitted or top-dose-only effect, or another doubt; inactive means no such curve, though single readings can be large or run the other way;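 further: 0% = wells with enzyme and -100% = buffer wells without enzyme; nearly all actives have a fitted effect of over 50% in size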
Target sequence (B2RXH2 1-337 limits assumed): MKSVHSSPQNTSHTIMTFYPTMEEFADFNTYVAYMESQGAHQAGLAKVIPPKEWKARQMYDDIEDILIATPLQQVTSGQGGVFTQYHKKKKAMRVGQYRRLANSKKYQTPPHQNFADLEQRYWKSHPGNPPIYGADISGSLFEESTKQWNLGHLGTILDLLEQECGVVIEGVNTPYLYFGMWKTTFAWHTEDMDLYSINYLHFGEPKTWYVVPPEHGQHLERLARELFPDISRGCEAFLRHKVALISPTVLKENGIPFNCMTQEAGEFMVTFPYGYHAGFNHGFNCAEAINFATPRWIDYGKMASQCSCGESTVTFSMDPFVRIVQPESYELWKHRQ
The depositor's hits bear a star; i = inactive; u = inconclusive; x = no result given; ! = a repeat was not active; [ ] = remark or other dose. Unless noted, the call rests on the fitted dose curve; in most records, active means well fitted curve in the direction sought with a large enough effect; inconclusive means small, poorly fitted or top-dose-only effect, or another doubt; inactive means no such curve, though single readings can be large; an effect the other way counts as inactive or inconclusive. Unless noted, on the % scale 0 is the no-effect control and ±100 the full control effect; potency means the concentration at half of the fitted maximal effect.

SMILES	APEX1 inh	L3MBTL1 inh	RECQ1 inh	TDP1 inh	BLM helicase inh	JMJD2E inh
O=C(c1ccc(-c2cc(O)c3ncccc3c2)cc1)N1CCNCC1	24.2%	25.1µM*	x	9.7%	x	x
Cc1c2cc(O)c(=O)cc-2oc2cc(O)c(O)cc12	0.794µM*	2.82µM*	10µM*	12.4%	14.1µM*	u
CC(=O)N[C@@H](CS)C(=O)O	7.6%	-4.4%	-4.6%	-6.0%	-2.3%	25.1µM*!
Nc1nnc(CC(=O)N/N=C\c2cc([N+](=O)[O-])ccc2O)s1	2.0%	u	-6.2%	7.9%	4.4%	14.1µM*
CC(=O)Nc1ccc(SCCN2CCN(CCc3ccccc3)CCC2=O)cc1	18.9%	x	9.8%	19.1%	-16.6%	x
CC1=CSC2=NC(=O)/C(=C\c3cccn3-c3ccccc3)C(=N)N12	2.7%	-10.1%	-0.6%	2.6%	-1.7%	4.5%
COc1cc(/C=N/Nc2ccc(F)cc2F)cc(OC)c1O	0.4%	-16.8%	-2.0%	8.3%	-6.1%	7.94µM*
O=C(Cn1cc[n+](CC(=O)c2ccccc2)c1)c1ccccc1	-0.5%	-4.7%	22.4µM*	9.3%	-0.3%	-0.4%
O=C(N/N=C/c1sc2ccccc2c1O)c1cccc2ccccc12	u	-12.9%	-8.8%	8.2%	-6.0%	25.1µM*
CC1CCN(C2=C(NS(=O)(=O)c3ccc(Br)cc3)C(=O)c3ccccc3C2=O)CC1	18.2%	x	x	11.3%	-13.3%	x
O=C1CCc2cc(S(=O)(=O)Nc3cccnc3)ccc2N1	x	x	x	2.1%	x	x
CC1=NOC(=O)/C1=C/c1ccc(O)cc1	-2.6%	1.5%	i	-3.6%	-1.8%	28.2µM*
Cc1ccc(NC(=O)Cn2cc(S(=O)(=O)N3CCC(C)CC3)c3ccccc3c2=O)c(Br)c1	x	x	x	0.0%	-6.5%	x
CCc1cc(C(=O)N=Nc2c(O)[nH]c3ccc([N+](=O)[O-])cc23)c2ccccc2n1	-10.6%	u	0.5%	5.7%	17.8µM*	-7.7%
COc1ccc(C(=O)N/N=C/c2sc3ccccc3c2O)cc1	2.6%	0.9%	-3.6%	10.6%	-1.9%	35.5µM*
COc1ccc(OC)c(C2Nc3c(Cl)ccc(C(=O)O)c3C3C=CCC32)c1 (stereo not given)	-4.9%	-13.9%	i	x	-3.6%	u
CCNC(=O)C(=O)N/N=C/c1cc([N+](=O)[O-])ccc1O	6.2%	x	-0.6%	8.6%	0.5%	25.1µM*
O=C(O)CN1C(=O)/C(=C/c2ccc(-c3cccc(Cl)c3)o2)SC1=S	x	x	x	4.9%	x	x
O=C(N/N=C/c1cc([N+](=O)[O-])ccc1O)Nc1ccccc1	-2.0%	-20.4%	i	8.4%	-5.0%	28.2µM*
N#CN1CCC(NC(=O)c2cccc(C(F)(F)F)c2)CC1	x	x	x	0.2%	x	x
COc1ccc(OCCOc2ccc(/C=C3\C(=N)N4N=C(C)SC4=NC3=O)cc2)cc1	9.47µM*	0.3%	x	35.5µM*	x	x
Cc1ccc2nc(-c3ccc(N)cc3)sc2c1S(=O)(=O)O	u	x	u	31.6µM*	x	x
c1c[nH]c(CNc2ncnc3ccc(-c4ccc5c(c4)OCO5)cc23)n1	x	x	x	-18.8%	x	x
CC1(C)CCCN(C(=O)c2ccc3c(c2NCCO)C(=O)c2ccccc2C3=O)C1	6.2%	35.5µM*	-1.5%	-1.3%	-8.5%	6.3%
CC1(C)CC(=O)C(N=Nc2ccc(C(F)(F)F)cc2[N+](=O)[O-])=C(O)C1	u	-16.2%	-4.4%	11.4%	-6.4%	12.6µM*
SMILES	APEX1 inh	L3MBTL1 inh	RECQ1 inh	TDP1 inh	BLM helicase inh	JMJD2E inh
Cc1n[nH]c(=S)n(NC(=O)/C=C/C(=O)Nn2c(=S)[nH]nc(C)c2=O)c1=O	7.94µM*	u	-19.6%	u	-6.6%	u
CC(=O)c1ccc(NC(=O)Cn2nc(C(F)(F)F)c3c2CCC3)cc1	x	x	x	0.0%	-2.3%	x
O=C1CC(c2ccccc2)Cc2[nH]c(=O)c(C(=O)Nc3cccc(F)c3)cc21 (stereo not given)	x	x	x	6.2%	-2.2%	x
CCOC(=O)c1cnc2cc3c(cn2c1=O)CCCC3	-0.6%	-1.1%	i	2.0%	-1.6%	u
Cc1cccc(C(=O)NC(=S)NNC(=O)c2ccccc2Cl)c1	-0.9%	12.6%	5.0%	10.5%	0.0%	u
Cc1cc(/C=C2/C(=N)N3C(=NC2=O)SN=C3S(C)(=O)=O)c(C)n1-c1ccc(F)cc1	-7.1%	x	-5.4%	6.9%	-5.5%	31.6µM*
COCCNC(=O)C1CC2Cn3c(nc4cc5ccccc5cc43)C2N1C (stereo not given)	1.1%	x	-11.9%	0.0%	2.1%	u
C#CCOCCOCCOCCNc1nc(N2CCN(C(=O)[C@H](CCC(=O)O)n3cc(C(N)CO)nn3)CC2)nc(N2CCN(C(=O)[C@H](CCC(=O)O)n3cc(C(N)CC(C)C)nn3)CC2)n1 (stereo not given in full)	u	x	-15.1%	u	-6.9%	22.4µM*
O=C(CSc1nc(-c2ccccc2)nc2c1Cc1ccccc1O2)Nc1ccccc1	u	x	-8.3%	-2.0%	1.4%	4.0%
Cc1ccc(NC2=C(CC(=O)O)C(c3ccc(F)cc3)N(c3ccc(C)cc3)C2=O)cc1 (stereo not given)	x	x	x	x	-3.0%	x
O=C(N/N=C/c1ccc(F)cc1)c1ccccc1	17.7%	x	i	-3.4%	-1.0%	2.8%
COc1cccc(C(=O)NCC(c2ccc(N(C)C)cc2)N2CCc3ccccc32)c1OC (stereo not given)	x	x	x	13.8%	-7.6%	x
Cc1ccc(C(=O)NC2(O)C(=O)c3ccccc3C2=O)cc1C	u	x	32.7%	-0.6%	-17.9%	14.1µM*
Cc1cccc([C@@H]2CN(C)CCc3c2cc(O)c(O)c3Cl)c1	-2.2%	x	-3.9%	14.1%[56.1 µM]	-9.5%	14.1µM*
O=C(N=Nc1c(O)[nH]c2ccc([N+](=O)[O-])cc12)c1ccccc1[N+](=O)[O-]	1.0%	-13.0%	-5.0%	7.5%	-14.8%	-2.7%
[N-]=C=C1C(=S)NC(=O)[C@H]([n+]2ccccc2)[C@H]1c1ccc(Cl)cc1	u	27.1%	31.6µM*	-10.3%	3.2%	u
COc1ccc(OC)c(NC(=O)Nc2cccc(OCc3cc(=O)n4cc(C)ccc4n3)c2)c1	x	x	x	0.0%	-4.0%	x
CC[n+]1c(/C=C/Nc2ccccc2)sc2ccccc21	-6.5%	5.6%	8.9%	7.1%	-0.7%	-2.8%
Cc1ccccc1Nc1nc(NCc2ccco2)c2ccccc2n1	15.3%	x	-18.4%	10.5%	-3.7%	u

High-throughput results (PubChem BioAssay)
